The values that follow come from PubChem BioAssay AID588590 (National Center for Advancing Translational Sciences (NCATS), 2011).

Where “and” joins values, the source holds several entries; their conditions need not be identical. Equal entries are not always repeated. Screen size: about 390,000 compounds; about 4,000 (1%) were called active. Where a call stands in place of a potency, no number is given. About 7% were inconclusive and are not listed. Calls come from the whole dose curve; as a rule, active = well fitted inhibition curve with a large enough effect; inconclusive = small, poorly fitted or top-dose-only effect, or another doubt; inactive = no such curve, though single readings can be large or run the other way. This excerpt belongs to a sample that is enriched for actives.
Potency is the fitted concentration of half-maximal effect.

Sequence of DNA polymerase iota (Homo sapiens) (Q9UNA4 whole entry, looked up): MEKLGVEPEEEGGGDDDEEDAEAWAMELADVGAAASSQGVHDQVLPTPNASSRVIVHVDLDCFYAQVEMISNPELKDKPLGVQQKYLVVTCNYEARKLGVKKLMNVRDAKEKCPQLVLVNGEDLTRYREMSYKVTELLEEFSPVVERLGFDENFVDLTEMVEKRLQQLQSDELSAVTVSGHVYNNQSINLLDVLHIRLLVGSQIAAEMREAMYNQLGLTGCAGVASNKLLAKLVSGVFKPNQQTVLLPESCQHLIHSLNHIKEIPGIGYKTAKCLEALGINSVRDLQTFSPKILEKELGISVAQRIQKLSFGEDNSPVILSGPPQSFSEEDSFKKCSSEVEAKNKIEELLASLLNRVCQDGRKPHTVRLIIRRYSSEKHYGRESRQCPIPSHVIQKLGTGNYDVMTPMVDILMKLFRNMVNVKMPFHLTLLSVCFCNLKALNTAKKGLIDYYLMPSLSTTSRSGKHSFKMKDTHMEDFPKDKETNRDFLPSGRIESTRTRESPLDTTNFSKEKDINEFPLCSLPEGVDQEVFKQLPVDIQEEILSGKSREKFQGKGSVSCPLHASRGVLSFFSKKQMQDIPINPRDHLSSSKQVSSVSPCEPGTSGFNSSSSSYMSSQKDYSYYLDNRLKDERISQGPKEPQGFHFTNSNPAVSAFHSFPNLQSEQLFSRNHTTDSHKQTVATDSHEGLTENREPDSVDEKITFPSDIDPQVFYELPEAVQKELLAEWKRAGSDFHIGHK

This assay addresses DNA polymerase iota (Homo sapiens) (UniProt Q9UNA4). Nature of the assay: qHTS for Inhibitors of Polymerase Iota. To be noted: Pol iota fluorescent replication assay, 10 min; series mostly up to 115 µM. The gist of the method: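 Pol iota at 10 nM preincubated 15 min with compounds at room temperature; reaction started with fluorescent substrate, 50 nM final. Fluorescence read kinetically at 0 and 10 min; buffer-only wells as negative control.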
For orientation: Quantitative high-throughput screening tests each substance at several concentrations.
In the case of `CSc1n[nH]c(-c2ccco2)n1`, the Potency result was “inactive”.

For the compound `Cc1ccc2nc(COc3cccc(NC(=O)Nc4ccc(C)c(Cl)c4)c3)cc(=O)n2c1`, the Potency result is “inactive”.

Regarding `CCC(C)(C)NC(=O)c1cc([N+](=O)[O-])ccc1N1CCCCC1`, the Potency entry is “inactive”.

As for `COc1ccc(NC(=O)Nc2cccc(-c3noc(C)n3)c2)cc1`, the Potency entry was “inactive”.

On to `O=C(O)C1=C/C(=C/C=[N+]2c3cc(O)c(O[C@H]4OC(CO)[C@@H](O)[C@@H](O)[C@@H]4O)cc3C[C@@H]2C(=O)[O-])C[C@H](C(=O)O)N1` (stereo not given in full), for which the Potency result was “inactive”.

Turning to `CC(C)C(=O)Nc1c2c(nn1-c1ccccc1)CSC2`, the Potency result is “inactive”.

For `Cc1ccc(-c2nnc(SCC(=O)NCc3ccccc3)nc2-c2ccc(C)cc2)cc1`, the Potency entry is “inactive”.

As to `CO/N=C(\C(=O)N[C@@H]1C(=O)N2C(C(=O)O)=C(COC(C)=O)CS[C@H]12)c1csc(N)n1` (stereo in doubt), the Potency is 20 µM (active) and 17.8 µM (active) and 11.2 µM (active).

In the case of `S=c1[nH]nc(-c2cc(-c3ccccc3)n[nH]2)n1/N=C/c1c2ccccc2cc2ccccc12`, the Potency is 20 µM (active).

Turning to `Clc1cccc[n+]1CCCC[n+]1ccccc1Cl`, the Potency entry was “inactive”.

Consider `COc1ccccc1CCNC(=O)c1cccn1-c1nnc(N2CCCCC2)s1`, for which the Potency result was “inactive”.

Take `CC(=O)c1cc(C#N)c(SCC(=O)Nc2nccs2)nc1C`: the Potency result is “inactive”.

On to `O=c1[nH]c(CN2CCN(S(=O)(=O)c3ccc4c(c3)OCCO4)CC2)nc2sc3c(c12)CCCC3`, for which the Potency entry is “inactive”.

Take `Cc1ccc(CSc2nc3ccsc3c(=O)n2CCC(C)C)cc1`: the Potency entry is “inactive”.

With `COc1ccc(-n2c(=O)c3sc4ccccc4c3n(CC(=O)Nc3cccc(C)c3)c2=O)cc1`, the Potency result was “inactive”.

Regarding `Cc1ccc(N2NC(=O)/C(=C/C=C/c3ccco3)C2=O)cc1C`, the Potency is 20 µM (active).

Turning to `CN(C(=N)N)c1ccc(/C=C2\C=Cc3ccccc32)cc1`, the Potency entry was “inactive”.

As for `CCCn1c2ccccc2c2cnn(CC(=O)N3CCCC(C(=O)OCC)C3)c(=O)c21` (stereo not given), the Potency result is “inactive”.

Consider `CN1CCN(C(=O)Cn2c(C(F)(F)F)nc3ccccc32)CC1`, for which the Potency result was “inactive”.

Turning to `Cc1ccc(Cl)cc1N1CCN(C(=O)c2cccn3c(=O)c4cc(Cl)ccc4nc23)CC1`, the Potency entry was “inactive”.

As for `CCc1nn(CC(=O)N2CCN(CC)CC2)c(=O)c2cccn12`, the Potency entry is “inactive”.

Take `Cc1ccc(C)c2sc(NC(=O)c3ccc(S(=O)(=O)N4CCCC4)cc3)nc12`: the Potency result was “inactive”.

For `O=C1CCC[C@@H]2C[C@@]3(C[C@@H]4CCN1[C@H]24)Nc1ccccc1NC3=NCc1ccccc1`, the Potency result is “inactive”.

On to `CCCN1CCN(C(=O)Cn2ncc3ccccc32)CC1`, for which the Potency was 39.8 µM (active).

Turning to `O=C(NC1=CC(=O)c2ccccc2C1=O)c1ccccc1`, the Potency is 3.55 µM (active).

Take `COc1ccc(CCN2C(=O)c3oc4cc(C)cc(C)c4c(=O)c3C2c2ccccc2F)cc1OC` (stereo not given): the Potency entry is “inactive”.

As for `CCOC(=O)N1CCC(c2cc(=O)n(-c3ccccc3)[nH]2)CC1`, the Potency was 1.41 µM (active).

On to `O=C(NCc1ccccc1)c1cccc(NC(=O)N2CCSc3ncccc32)c1`, for which the Potency entry was “inactive”.

With `CN1CCN(/[N+]([O-])=N/Oc2ccc([N+](=O)[O-])cc2[N+](=O)[O-])CC1`, the Potency entry was “inactive”.

Turning to `O=C1C[C@H]2C=CCc3cccc(c32)CN1Cc1ccccc1`, the Potency result was “inactive”.

For the compound `Cc1ccc(/C=C(\C#N)C(=O)Nc2cc(C)ccc2C)cc1`, the Potency entry was “inactive”.

Turning to `COc1cc2c(cc1OC)C(COc1ccc(F)cc1)N(C(=O)c1ccccc1F)CC2` (stereo not given), the Potency result is “inactive”.

Regarding `Cc1ccc(-n2c(=O)c3cccnc3n2CC(=O)Nc2ccccc2C(F)(F)F)cc1C`, the Potency result was “inactive”.

Take `CN(c1ccccc1)S(=O)(=O)c1ccc(Cl)c(C(=O)OCC(=O)N2CCOCC2)c1`: the Potency result was “inactive”.

For `COc1ccc(Cl)cc1-n1c(CCC(=O)O)ccc1-c1ccc(C)cc1`, the Potency entry was “inactive”.

In the case of `CCOc1c(Br)cc(/C=C2\C(=O)N(CCC#N)N=C2C)cc1OC`, the Potency is 0.794 µM (active).

Turning to `O=C(N/N=C/c1ccco1)c1ccc(C(=O)N/N=C/c2ccco2)o1`, the Potency is 50.1 µM (active).

For the compound `CCCC12CN3CC(C)(CN(C1)C3c1ccccc1Cl)C2=O` (stereo not given), the Potency entry is “inactive”.

Regarding `O=C(Nc1cccc(F)c1)c1cc(-c2ccco2)nc2ccccc12`, the Potency is 50.1 µM (active).

As for `O=C1COc2c1ccc(O)c2O`, the Potency is 17.8 µM (active).

With `O=C(CCc1nnc2ccc(NCc3ccco3)nn12)Nc1cc(F)ccc1F`, the Potency result was “inactive”.

For `COC(=O)COc1ccc2c(c1C)O/C(=C\c1ccco1)C2=O`, the Potency was 89.1 µM (active).

On to `COc1cccc(Cn2c(SCc3ccc(C(=O)N4CCCCC4)cc3)nc3ccncc32)c1`, for which the Potency result is “inactive”.

`CCOC(=O)c1sc2nc(CSCC(=O)OCc3ccc(C(=O)OC)o3)[nH]c(=O)c2c1C`: the Potency entry was “inactive”.

As to `c1ccc(-n2nnnc2N2CCOCC2)cc1`, the Potency result was “inactive”.

In the case of `Fc1ccc(-c2ccc(-c3nn4c(-c5ccco5)nnc4s3)o2)cc1`, the Potency result was “inactive”.

Take `CC(C)C1N=C2c3ccccc3N=C(SCC(=O)c3ccc(O)c(O)c3)N2C1=O` (stereo not given): the Potency is 1.41 µM (active).

In the case of `N#Cc1c(C(F)(F)F)cc(-c2cccs2)nc1N1CCCCC1`, the Potency entry was “inactive”.

As for `CC1CCN(C(=O)CCc2nnc3ccc(NCc4ccco4)nn23)CC1`, the Potency result was “inactive”.

Regarding `CCc1nc2cccnc2n1-c1ccc(CC(=O)Nc2c(C)cccc2C)cc1`, the Potency entry was “inactive”.

For `CCN1CCN(CCCNC(=O)c2ccc3c(c2)sc2nc(-c4ccc(OC)cc4)cn23)CC1`, the Potency result is “inactive”.

With `O=C(Nc1ccccc1C(F)(F)F)c1nc(S(=O)(=O)Cc2ccccc2F)ncc1Cl`, the Potency result is “inactive”.

For the compound `C=CC1C(OC2OC(CO)C(O)C(O)C2O)OC=C(C(=O)OC)C1CC1CC(=O)CC(CC(=O)CCc2ccc(O)cc2)O1` (stereo not given), the Potency result was “inactive”.

`COc1cc(Nc2nc(-c3ccc(OC)c(OC)c3)nc3ccccc23)cc(OC)c1`: the Potency result was “inactive”.

`CC1CCN(C(=O)c2ccc3c(=O)n4c(nc3c2)CCCCC4)CC1`: the Potency result is “inactive”.

On to `COc1ccc(S(=O)(=O)N(CC(=O)NCc2ccco2)c2ccc(F)cc2)cc1`, for which the Potency result was “inactive”.

For the compound `O=C(CCS(=O)(=O)c1ccc(Br)cc1)NCCc1ccc(Cl)cc1`, the Potency entry was “inactive”.

As to `Cc1ccc(NC(=O)COc2ccc(/C=N\NC(=O)c3cccnc3)cc2)cc1C`, the Potency is 22.4 µM (active).

As to `COc1cccc(CNC(=O)CSc2c3c(nc4cc(Cl)ccc24)CCCC3)c1`, the Potency result was “inactive”.

Turning to `CCc1nnc2c3ccccc3nc(N3CCN(c4ccc(C)cc4C)CC3)n12`, the Potency result is “inactive”.
